Over roughly 68,000 sequences, “fluorescence intensity (a.u.)” has its median near 9,100; the highest 2% begin near 16,000. Many of the other results were omitted from the sample, so the highest values are more common in it than they were.

In the assay the target is OsWRKY34 (Oryza sativa, UniProt Q0JBA9 1-250). The assay is described as follows: protein-binding microarray (RPBM); PBS, 2% BSA, 51.3 ng/ul salmon testes DNA, 50 uM zinc acetate, 200 nM TF, 25 C, 1 h; high values mean tight binding. The following applies: protein: recombinant; tags: N-terminal polyhistidine and DsRed monomer fusion (pET32a); label: CyDye5-dUTP incorporated in the synthesized complementary strand; 3' TTTTT single-stranded linker to array surface; dsDNA, one strand shown. In outline: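 Ni–NTA purification followed expression in E. coli BL21-CodonPlus of transcription factors fused N-terminally to a polyhistidine tag and DsRed. At 200 nM in PBS with 2% BSA, salmon testes DNA and 50 µM zinc acetate, the protein was incubated for 1 h at 25 °C with a custom Agilent array that had been primer-extended with Cy5-dUTP and blocked with 2% BSA. After washing, the array was read on an Axon 4000B scanner. The binding signal is per-feature fluorescence intensity in arbitrary units.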
OsWRKY34, sequence (Q0JBA9 entry or part of it): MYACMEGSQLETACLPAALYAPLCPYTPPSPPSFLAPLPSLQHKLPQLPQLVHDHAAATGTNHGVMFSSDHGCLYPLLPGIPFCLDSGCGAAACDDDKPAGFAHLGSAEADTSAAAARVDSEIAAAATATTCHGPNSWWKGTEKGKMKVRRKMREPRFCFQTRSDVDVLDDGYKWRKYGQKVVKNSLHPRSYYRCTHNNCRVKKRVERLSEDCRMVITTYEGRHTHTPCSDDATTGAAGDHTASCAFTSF
Regarding “AGACTTTATTTTTTCCCTGGGCTAAGGACTAGTCCCATATCGGAGTCACCTAGTGCAG”, the binding signal is 8980 fluorescence intensity (a.u.).
For the sequence “GGGACCCGATTTGGGCGGTATATACCTTACTTCACGTGCACGGAGTCACCTAGTGCAG”, the binding signal is 8920 fluorescence intensity (a.u.).
Then “ATCGCTGCTGTCTTCTCAAATTATAATTTACCGTTTTTAACGGAGTCACCTAGTGCAG”, with 8090 fluorescence intensity (a.u.).
Then “GCCTCCATCCACCTCGCCCATCCCTACACTCTACTACTCCCGGAGTCACCTAGTGCAG”, with 8670 fluorescence intensity (a.u.); and “CTCCTACTGCCTACCGCCGACGCAGAACTCCGTGGGTTACCGGAGTCACCTAGTGCAG”, with 8210 fluorescence intensity (a.u.); and “GCCTCTCGTGGGCCGTCGCCGCCCACCCGCCCGGACACGTCGGAGTCACCTAGTGCAG”, with 8380 fluorescence intensity (a.u.).
Consider “GGAGTTCGTGGGGACGTTCATCCTCATCTTCTTCGCGACGCGGAGTCACCTAGTGCAG”, for which the binding signal was 9260 fluorescence intensity (a.u.).
Take “ACGCGCGGCCTAGTTGTGTGTGGGTGTGTGAGGTGAGGGGCGGAGTCACCTAGTGCAG”: the binding signal was 11000 fluorescence intensity (a.u.).
Under “GAGTAGAGGTGGGAGGAAGCGGTGGTGTGGTGGGGTGGGGCGGAGTCACCTAGTGCAG” stands 22100 fluorescence intensity (a.u.); under “CGGCGCGCCGTGATTGTGCCTGATTGGGGTGGGGTTGGGGCGGAGTCACCTAGTGCAG”, 25300 fluorescence intensity (a.u.); under “CGGCGGCGGCGGCGGCGGCGGCGGAGGTGGTGTGGGTGGGCGGAGTCACCTAGTGCAG”, 8220 fluorescence intensity (a.u.).
Then “GGTGGCGTGCAGGGTGGAGCGGGAGGGCGGCGGCGGGTGGCGGAGTCACCTAGTGCAG”, with 17300 fluorescence intensity (a.u.); and “GGGAGGGAGCCAGAGCGGCGGGCGTGGGGTTGGAGGAGGGCGGAGTCACCTAGTGCAG”, with 9900 fluorescence intensity (a.u.); and “GTGGGTGGAGGAAGCGGATAGGGAGAGGGGTGTGGGGCGGCGGAGTCACCTAGTGCAG”, with 16000 fluorescence intensity (a.u.).
Then “GCCGTGGTGGTGTGGGGATCGTGTTGTGGCGGCGGATTGGCGGAGTCACCTAGTGCAG”, with 8690 fluorescence intensity (a.u.); and “GGGCGGGCGGGCTCGAGGTTGTGGTGGGGCGTGTGGCAGGCGGAGTCACCTAGTGCAG”, with 18200 fluorescence intensity (a.u.).
Turning to “ATGAGGGGTCGGGGTTGGGCGGCGTGGGCACGGGCTCGAGCGGAGTCACCTAGTGCAG”, the binding signal is 13000 fluorescence intensity (a.u.).
Turning to “GTCGGCGTCGGCGTCGGCGTCGGCGGGCGGGAGGCGGGAGCGGAGTCACCTAGTGCAG”, the binding signal is 8650 fluorescence intensity (a.u.).
Under “TTGGCTCGAGGCGGGGCTGGTTGGTTGGTTGGTTTGGTGGCGGAGTCACCTAGTGCAG” stands 14600 fluorescence intensity (a.u.); under “CCGAAGATATCAACCAAACAGACCCGAACTTCTTCCCATTCGGAGTCACCTAGTGCAG”, 8360 fluorescence intensity (a.u.).
Then “TGTTTTGGACTTTTTGGTCAACGGCCCATCAAAGCAAGCCCGGAGTCACCTAGTGCAG”, with 13000 fluorescence intensity (a.u.); and “GCCAAACGCGCCAGATCCGCGCCTCCTCCACTCACACGCGCGGAGTCACCTAGTGCAG”, with 8910 fluorescence intensity (a.u.); and “AGCACCACCACCACCCCAGCGCCTCCTACTCCACCGGCTCCGGAGTCACCTAGTGCAG”, with 8830 fluorescence intensity (a.u.).
“TCCATGCAGTCTTCTTCTTCTGCAGCCTATGCTGTTAGTCCGGAGTCACCTAGTGCAG”: the binding signal was 11700 fluorescence intensity (a.u.).
For the sequence “TTTCATTGTTTCCGCAGACACGCTTTTCAAACTACTAAACCGGAGTCACCTAGTGCAG”, the binding signal was 8080 fluorescence intensity (a.u.).
“AATTTATAACCGTGACCTGCTGCCATATGCTAACCGTTTACGGAGTCACCTAGTGCAG”: the binding signal was 8260 fluorescence intensity (a.u.).
Then “CTTTGTGCTGGACCGACGACGTCGTTCGCTCTTTTATCCTCGGAGTCACCTAGTGCAG”, with 9040 fluorescence intensity (a.u.).
Under “TGATCTGATCTGACAATTTGGGCGGGCTGTGTTTTATGAACGGAGTCACCTAGTGCAG” stands 12900 fluorescence intensity (a.u.).
Under “CATATCAGTGGTTAACTGTGCTGTCTCAGTTGATCTCCCGCGGAGTCACCTAGTGCAG” stands 8360 fluorescence intensity (a.u.); under “CATGTTAGATGTTTTTTTTCTTGTTACTCTTTTTTATTTTCGGAGTCACCTAGTGCAG”, 13300 fluorescence intensity (a.u.).
As for “ACCTCTGTTTTCATGGGCTAGTGGCCCAGTACCTCACTGCCGGAGTCACCTAGTGCAG”, the binding signal is 8930 fluorescence intensity (a.u.).
Then “GCATGGAGGCGTTTCATCAAACACCTTGCGCCTGCGGGAGCGGAGTCACCTAGTGCAG”, with 8030 fluorescence intensity (a.u.).
Under “AACTACAACTATCTTGTTTTTATTTACACGCTTTTCAAACCGGAGTCACCTAGTGCAG” stands 8620 fluorescence intensity (a.u.); under “AACCCACCTATCTTGTTTTCCACGTGTACGCTTTTCAAACCGGAGTCACCTAGTGCAG”, 19200 fluorescence intensity (a.u.); under “AACCCACCTCTTTCGTTTTCCGCGCGTACGCTTTTCAAACCGGAGTCACCTAGTGCAG”, 8710 fluorescence intensity (a.u.).
On to “TCTGTATATATTACTACTTGCGTTTCTCTTTCTTTCTTCCCGGAGTCACCTAGTGCAG”, for which the binding signal was 11000 fluorescence intensity (a.u.).
In the case of “ATCACATCTTAACATTTCATTCTCTGCTCAAAGATTCGATCGGAGTCACCTAGTGCAG”, the binding signal was 8620 fluorescence intensity (a.u.).
Then “AGCTCATCACTTCTTCTTGCATGCATGCACTACCGTCGGCCGGAGTCACCTAGTGCAG”, with 10400 fluorescence intensity (a.u.); and “TGCACACATGCACACACGCGCGCGCTGCTGCTGCTGCTGACGGAGTCACCTAGTGCAG”, with 8160 fluorescence intensity (a.u.).
Under “GCACACCCTCGCTCTGACGACCCTGTCACGTTGAGCTACGCGGAGTCACCTAGTGCAG” stands 8240 fluorescence intensity (a.u.).
Regarding “GGTGAAGCTCTGCGCTGACACGTTGATGCAGCGGAGCACGCGGAGTCACCTAGTGCAG”, the binding signal is 18900 fluorescence intensity (a.u.).
As to “ACAACGCATTTCCATTTCTACTCTGCCCCTGGTAAATTACCGGAGTCACCTAGTGCAG”, the binding signal was 12400 fluorescence intensity (a.u.).
Regarding “ACTGCCTTACCTGTTCATCTTCCAAACTGATTTGGTTTGTCGGAGTCACCTAGTGCAG”, the binding signal was 9370 fluorescence intensity (a.u.).
As to “AAACAATTATCTAAAAACCTCACTATTAATAGAGAGATTCCGGAGTCACCTAGTGCAG”, the binding signal is 38700 fluorescence intensity (a.u.).
Then “ACGGCACCTCATAGATTATTCCGTCCGTTCCAACAACCTCCGGAGTCACCTAGTGCAG”, with 8320 fluorescence intensity (a.u.).
Then “ACAATTAACACACGTAAACACTATCTGCTATTGTAAAAAACGGAGTCACCTAGTGCAG”, with 8460 fluorescence intensity (a.u.).
Under “ACTTTTTATACGCAACTTTCATTGCATATATTTTACTTTTCGGAGTCACCTAGTGCAG” stands 9540 fluorescence intensity (a.u.); under “TATATAACACAAAATAAGATCAACGTTGACCCGGGTTGACCGGAGTCACCTAGTGCAG”, 10200 fluorescence intensity (a.u.).
Consider “TGGTTTGGTTTGCTTCTTCTCTGCTTCAACGGTTGGTCGACGGAGTCACCTAGTGCAG”, for which the binding signal was 16900 fluorescence intensity (a.u.).
As to “GGGTTGGTTTGGTTTGGTTGCTTCTTCTCTGCTTCAACGGCGGAGTCACCTAGTGCAG”, the binding signal is 40000 fluorescence intensity (a.u.).
Turning to “AAGAATTTTGCTTTGGTTCAACCTTTTTTCTCTTCTTTCTCGGAGTCACCTAGTGCAG”, the binding signal is 11300 fluorescence intensity (a.u.).
Under “TGTGTTGCTCTCTCTTCACTTGGTTGGCGGCGGCGCTGCGCGGAGTCACCTAGTGCAG” stands 8060 fluorescence intensity (a.u.); under “ACCTTCTTACCCACTCCACCCACTGACAACGTTGGCCACCCGGAGTCACCTAGTGCAG”, 9360 fluorescence intensity (a.u.).
With “CAACGTTGACCCGGGTTGACCCACGGTTCTTCAACAAATGCGGAGTCACCTAGTGCAG”, the binding signal was 20700 fluorescence intensity (a.u.).
Under “ATCTCAATGAGTTGGTCGTTTGCTGCTTCTCTATAGTGAACGGAGTCACCTAGTGCAG” stands 9140 fluorescence intensity (a.u.); under “CTGTAGTGTTGCTTGGTTTCTCTTTTTTGCCTCTTCACGGCGGAGTCACCTAGTGCAG”, 13200 fluorescence intensity (a.u.).
